This is part of a sample that, as a whole, favours compounds with a hit. Of some 83,000 tested, about 20% had one in any assay.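 Plates (96-well) were seeded with cells, treated with compound at one concentration, and incubated for 48 hours before percent growth was determined.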 Values without a mark were called inactive. Rule for the calls: active = growth percent below 10; inactive = the rest.
Tested on: T-47D breast
Assay: NCI-60 one-dose screen, 48 h (100 = growth as untreated, 0 = no growth, -100 = all killed)
Conditions: 10 µM unless noted

SMILES | growth [%]
O=C(Cn1c2ccccc2c2ccncc21)N/N=C/c1c[nH]c2ccccc12 | 90.2
Cc1ccc(-c2nc3c(N=Nc4ccc(S(N)(=O)=O)cc4)c(N)nn3c(N)c2C#N)cc1 | 34.1
O=C(Nc1ccccc1Cl)c1c[nH]c(=O)c(-c2ccc(N3CCCOC4(CC4)C3)cc2)c1 | 31.5
OC(COc1ccccc1Cl)CN1CCN(c2ccc(Cl)cc2)CC1 (stereo unspecified) | 101
Nc1nccc2c1ccn2-c1ccc(NC(=O)Nc2cccc(C(F)(F)F)c2)cc1 | 85.1
O=C(Nc1ccc(-n2ccc3c(NC(=O)c4ccccc4)nccc32)cc1)Nc1cccc(C(F)(F)F)c1 | 57.6
O=C1C(Cl)=C(Nc2ccccc2)C(=O)C(Cl)=C1Nc1ccccc1 | 98.4
CC(=O)Nc1ccc([I+]c2ccc([N+](=O)[O-])cc2)cc1 | 68.1
CCN1CCN(Cc2ccc(NC(=O)Nc3cccc(-n4ccc5c(NC(=O)c6ccccc6)nccc54)c3)cc2C(F)(F)F)CC1 | 74.7
O=C(Nc1cccc(-n2ccc3c(NC(=O)c4ccccc4)nccc32)c1)c1cccc(C(F)(F)F)c1 | 55.8
CC(=O)N[C@@H](CNC(=O)c1cc(NC(=O)c2cc(NC(=O)c3cc(NC(=O)c4nccn4C)cn3C)cn2C)cn1C)CC(=O)Nc1cn(C)c(C(=O)Nc2cc(C(=O)Nc3cc(C(=O)Nc4cc(C(=O)NCCCN(C)CCCNC(=O)c5cccc(C(=O)O)c5)n(C)c4)n(C)c3)n(C)c2)n1 | 41.5

Reference: PubChem BioAssay (NCI)
